Laboratory results published in PubChem BioAssay AID434958 (Southern Research Specialized Biocontainment Screening …, 2010).
Screen size: about 1,200 compounds; about 400 (33%) were called active. The rule behind the calls is not given here. Not all results are given here. Measured potencies and affinities stand elsewhere.

Assay: mammalian cell cytotoxicity, dose response, cytotoxicity control (AID 434958);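 note: cells exposed to compound for 72 hours before readout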
Settings: cytotoxicity counter-screen; series mostly up to 40 µM
With `O=C(COC(=O)c1ccc([N+](=O)[O-])s1)NCc1ccccc1` the outcome was “inactive”.
With `Cc1ccsc1C(=O)NNC(=O)c1csc(N2CCOCC2)n1` the outcome was “inactive”.
In the case of `COC(=O)c1ccc(/C=N/NC(=O)c2cccc(F)c2)cc1`, the outcome is reported as “inactive”.
In the case of `COc1ccc(/C=C/C(=O)N(C(C)C)C(C)C)cc1Br`, the outcome is reported as “inactive”.
In the case of `COc1ccc2ccccc2c1/C=N/NC(=O)c1cccc(Br)c1`, the outcome is reported as “inactive”.
In the case of `COc1cc(/C=C/C(=O)NC(C)(C)C)ccc1OCc1ccccc1`, the outcome is reported as “inactive”.
In the case of `CC1(C)CC(=O)c2cc(C(=O)NCc3ccco3)c(=O)n(-c3ccccc3)c2C1`, the outcome is reported as “inactive”.
With `CCC1(c2ccc(Cl)cc2)NC(=S)N(c2ccc(C)cc2)N1` (centres undefined) the outcome was “inactive”.
For `CC(=O)NC(=S)Nc1ccc(NC(=O)c2cccnc2Cl)cc1`, the outcome was “inactive”.
For `CCCCN=C1CC(C)(C)CC(=O)/C1=C(/O)CCC`, the outcome was “inactive”.
For `CCOC(=O)c1c(C)[nH]c(C(=O)COC(=O)CCC2CCCC2)c1C`, the outcome was “inactive”.
For `CCOc1ccc2nc(SC3CC(=O)N(c4cccc(OC)c4)C3=O)sc2c1` (centres undefined), the outcome was “inactive”.
For `CCc1cc2c(=O)oc(-c3ccccc3F)nc2s1`, the outcome was “inactive”.
For `CCCCN1C(=O)c2ccc(C(=O)Nc3cccc(C)c3C)cc2C1=O`, the outcome was “inactive”.
With `CCOC(=O)c1nc(N2CCN(C(=O)OCC)CC2)c2c3c(sc2n1)CCCC3` the outcome was “inactive”.
In the case of `CC(=O)Nc1ccc(C(=O)N(C2=NC(C)CS2)c2ccc(Cl)cc2)cc1` (centres undefined), the outcome is reported as “inactive”.
In the case of `COc1ccc(C2C(C#N)=C(SCC(=O)Nc3ccc(C)cc3)NC3=C2C(=O)CC(C)(C)C3)cc1` (centres undefined), the outcome is reported as “inactive”.
For `CCCCNC(=O)c1onc(CSc2ccccc2CC)c1C(=O)O`, the outcome was “inactive”.
With `CCCC(=O)Nc1ccc(NC(=S)NC(=O)c2cccs2)cc1` the outcome was “inactive”.
With `CCCC(=O)N1CCN(c2ccc(NC(=S)NC(=O)CC)cc2)CC1` the outcome was “inactive”.
In the case of `Cc1ccc(C(=O)OCCN2CCN(c3ncc(C(F)(F)F)cc3Cl)CC2)cc1`, the outcome is reported as “inactive”.
In the case of `N#Cc1c(-c2cccs2)cc(-c2ccccn2)nc1N`, the outcome is reported as “inactive”.
With `Cc1cc(C)c2c(N)c(S(=O)c3ccc(C(C)(C)C)cc3)sc2n1` (centres undefined) the outcome was “inactive”.
For `CC(=O)c1ccc(OCCCC(=O)OCC(=O)N2CCN(c3ccccc3)CC2)cc1`, the outcome was “inactive”.
In the case of `Cc1nnc(SCc2cccc(Cl)c2)n(N)c1=O`, the outcome is reported as “inactive”.
With `Cc1cccc(/C=N\NC(=O)c2csnn2)c1` the outcome was “inactive”.
With `O=C(Cc1ccc(Cl)cc1Cl)Nc1ccc(OC(F)F)c(Cl)c1` the outcome was “inactive”.
For `CCOC(=O)Cn1c(C)cc(=O)c2cccc(C)c21`, the outcome was “inactive”.
In the case of `O=C(Nc1ccccc1Br)c1cccc2ccccc12`, the outcome is reported as “inactive”.
In the case of `Cc1ccn2c(CNCCn3nc(C)cc3C)c(C(=O)N3CCCCCC3)nc2c1`, the outcome is reported as “inactive”.
With `COc1ccc(C(=O)NC(=S)NC(C)(C)C)cc1Br` the outcome was “inactive”.
For `COc1ccc(C2(CNC(=O)c3cc([N+](=O)[O-])cc([N+](=O)[O-])c3)CCCC2)cc1OC`, the outcome was “inactive”.
For `CN1C2CCC1CC(OC(=O)c1ccc([N+](=O)[O-])cc1)C2` (centres undefined), the outcome was “inactive”.
For `CCC(=O)c1ccc(OCc2ccc(C(=O)OC)cc2)c(OC)c1`, the outcome was “inactive”.
In the case of `O=C(COC(=O)Cc1ccc(S(=O)(=O)N2CCCCC2)s1)Nc1ccc2c(c1)OCO2`, the outcome is reported as “inactive”.
For `CC(=O)Nc1ccc(SCC(=O)c2cc(C)n(CC(F)(F)F)c2C)cc1`, the outcome was “inactive”.
For `CCOC(=O)Cn1c(=NC(=O)C2CC2)sc2c(C)cc(C)cc21`, the outcome was “inactive”.
With `O=C(OCC(=O)N(Cc1ccccc1)C1CCS(=O)(=O)C1)c1cc2c(s1)CCCC2` (centres undefined) the outcome was “inactive”.
In the case of `O=C(COc1ccccc1[N+](=O)[O-])N(Cc1cccc(Br)c1)C1CCS(=O)(=O)C1` (centres undefined), the outcome is reported as “inactive”.
For `Cc1ccc(C(=O)NCC2(c3ccccc3)CCCC2)cc1`, the outcome was “inactive”.
With `CC(NC(=O)CSc1nc2ccccc2c(=O)[nH]1)c1ccccc1` (centres undefined) the outcome was “inactive”.
With `COCCNC(C(=O)Nc1ccc(C)cc1[N+](=O)[O-])c1ccccc1` (centres undefined) the outcome was “inactive”.
For `CCOC(=O)COc1nc(-c2ccc(Cl)cc2)cc(-c2ccco2)c1C#N`, the outcome was “inactive”.
With `CN(c1ccc(OCC(=O)OCC(=O)c2c(N)n(C)c(=O)n(C)c2=O)cc1)S(=O)(=O)c1ccc2ccccc2c1` the outcome was “inactive”.
For `CC1(C)CC(CCNC(=O)CCl)(c2ccccc2)CCO1` (centres undefined), the outcome was “inactive”.
With `Cn1ccnc1C(=O)Cc1ccc([N+](=O)[O-])cc1` the outcome was “inactive”.
In the case of `CCOC(=O)c1sc(NC(=O)CSc2n[nH]c(CC(C)C)n2)nc1C`, the outcome is reported as “inactive”.
For `Cc1ccccc1C(=O)NC(=S)Nc1sc2c(c1C#N)CCC(C)C2` (centres undefined), the outcome was “inactive”.
With `CCOC(=O)c1c(NC(=O)C(=O)N/N=C/c2ccccc2OC)sc2c1CCCCC2` the outcome was “inactive”.
In the case of `Cc1cc(C(=O)CSc2nnnn2-c2ccccc2)c(C)n1-c1ccc2c(c1)OCO2`, the outcome is reported as “inactive”.
For `O=C(Nc1nc(-c2ccc(F)c(F)c2)cs1)c1cnccn1`, the outcome was “inactive”.
In the case of `COc1c(NC(C)=O)c2ccccc2c2ccccc12`, the outcome is reported as “inactive”.
In the case of `COc1ccc2nc(SCc3cccc(C)c3)nc(C)c2c1`, the outcome is reported as “inactive”.
With `NC(=S)N/N=C/c1cccc(/C=N/NC(N)=S)c1` the outcome was “inactive”.
In the case of `O=C(Cn1c(=O)c2cccn2c2ccccc21)NCCc1ccc(Cl)cc1`, the outcome is reported as “inactive”.
With `Cc1ccc(-n2ncc3c(=O)n(CC#N)cnc32)cc1C` the outcome was “inactive”.
In the case of `COc1ccc(C2CC(c3c(-c4ccccc4)c4cc(Cl)ccc4[nH]c3=O)=NN2S(C)(=O)=O)cc1` (centres undefined), the outcome is reported as “inactive”.
In the case of `CC(=O)c1sc(N/N=C\c2ccc(N(C)C)cc2)nc1C`, the outcome is reported as “inactive”.
With `CC(C)c1ccc(/C=C/C(=O)NC2CCCCC2)cc1` the outcome was “inactive”.
For `CN(C)/N=C/c1ccc(/C=N/NC(N)=S)o1`, the outcome was “inactive”.
For `O=C(N/N=C/c1cccc(Br)c1)c1ccc(Cn2cc(Br)cn2)o1`, the outcome was “inactive”.
For `CC1(C)C2CC=C(/C=N/NC(=O)c3ccccc3O)C1C2` (centres undefined), the outcome was “inactive”.
With `O=C1OC(c2ccco2)=N/C1=C\c1ccc(-c2cccc(C(F)(F)F)c2)o1` the outcome was “inactive”.
In the case of `CC1=NN(c2ccccc2)C(=O)/C1=C/c1c(O)[nH]c(=S)[nH]c1=O`, the outcome is reported as “inactive”.
For `Cc1cc(N2CCN(c3ccccc3)CC2)nc2ccccc12`, the outcome was “inactive”.
In the case of `COc1ccc(NC(=O)C(Cc2ccccc2)n2cccc2)c(OC)c1` (centres undefined), the outcome is reported as “inactive”.
For `CCCN1C(=O)c2ccc(C(=O)Nc3cc(C)on3)cc2C1=O`, the outcome was “inactive”.
For `COc1ccc(OC)c(NC(=O)CSC2=C(C#N)C(c3ccco3)C3=C(CCCC3=O)N2)c1` (centres undefined), the outcome was “inactive”.
With `CC(=O)c1ccc(-n2c(C)ccc2-c2ccccc2)cc1` the outcome was “inactive”.
With `COc1cc(NC(=S)NC(=O)c2cccs2)ccc1NC(=O)C(C)C` the outcome was “inactive”.
For `Cc1ccc(/C=C/C(=O)OCC(=O)NC(C)c2ccccc2)o1` (centres undefined), the outcome was “inactive”.
With `CCOC(=O)N1CCC(N2CCN(S(=O)(=O)c3ccc(Cl)cc3)CC2)CC1` the outcome was “inactive”.
For `COc1ccc(-c2csc(Nc3ccc(C)cn3)n2)cc1OC`, the outcome was “inactive”.
In the case of `Cc1nnnn1/C(=C\c1ccccc1)C(=O)OCC(=O)Nc1ccc(Cl)cc1F`, the outcome is reported as “inactive”.
For `Cc1ccccc1OCC(=O)Nc1ccccc1-c1ccccc1`, the outcome was “inactive”.
With `c1ccc(-c2noc(-c3cccc4ccccc34)n2)cc1` the outcome was “inactive”.
With `O=C(CC(=O)c1ccccc1)Nc1ccc2c(c1)OCCO2` the outcome was “inactive”.
In the case of `O=C(Cc1ccccc1Cl)Nc1nc2ccccc2[nH]1`, the outcome is reported as “inactive”.
In the case of `Cc1ccc(CC(=O)Nc2nc3ccccc3[nH]2)cc1C`, the outcome is reported as “inactive”.
In the case of `COc1ccc2sc(-c3ccc(N(C)C)cc3)c(C#CC(C)(C)O)c2c1`, the outcome is reported as “inactive”.
With `CSc1nnc(C)c(/C=C/Nc2ccc(Cl)cc2)n1` the outcome was “inactive”.
For `Cn1cc(C(=O)N/N=C/C(Br)=C\c2ccccc2)ccc1=O`, the outcome was “inactive”.
In the case of `CCOc1cc(C(=O)N2CCC(CC3CC(c4ccccc4)=NO3)(C(=O)NCc3ccc(OC)cc3)CC2)cc(OCC)c1OCC` (centres undefined), the outcome is reported as “inactive”.
For `CC/C(=N\NC(=S)NC(C)C)c1ccc(OC)c(OC)c1`, the outcome was “inactive”.
With `c1ccc(-n2c3ccccc3c3ccccc32)cc1` the outcome was “inactive”.
With `O=C(N[C@@H](Cc1ccccc1)C(=O)CCl)OCc1ccccc1` the outcome was “inactive”.
In the case of `CSc1cccc(NC(=O)c2ccc(Cl)nc2)c1`, the outcome is reported as “inactive”.
With `C/C(=N\NC(=O)c1cccc(Cl)c1)c1cccc(NC(=O)C(C)C)c1` the outcome was “inactive”.
For `CC(C)C[C@H](NC(=O)c1nc[nH]c1C(=O)N1CCN(C(=O)OC(C)(C)C)CC1)C(=O)OCc1ccccc1`, the outcome was “inactive”.
With `O=C1CC(Nc2ccc(N3CCOCC3)cc2)C(=O)N1C1CCCCC1` (centres undefined) the outcome was “inactive”.
In the case of `O=C(O)CCN1C(=O)/C(=C/c2ccc(-c3nc4ccccc4s3)o2)SC1=S`, the outcome is reported as “inactive”.
With `COc1ccc(-c2cc3nc(C)cc(N4CC(C)CC(C)C4)n3n2)cc1` (centres undefined) the outcome was “inactive”.
In the case of `C/C(CC(=O)Nc1c(C)cc(C)cc1C)=N\NC(=O)c1cnccn1`, the outcome is reported as “inactive”.
For `O=C(OCC(=O)N1CCc2ccccc21)c1ccc(Cl)nc1`, the outcome was “inactive”.
In the case of `Cc1cc(NC(=O)CCS(=O)(=O)c2nc(-c3ccccc3)cc(C(F)(F)F)n2)no1`, the outcome is reported as “inactive”.
For `CC/C(=N\NC(=O)c1ccc(N(C)C)cc1)c1ccccc1`, the outcome was “inactive”.
In the case of `O=C(COn1nnc2ccc(Cl)cc21)NC12CC3CC(CC(C3)C1)C2`, the outcome is reported as “inactive”.
In the case of `CCc1ccc(NC(=O)C2C3/C=C\CCCCC32)cc1` (centres undefined), the outcome is reported as “inactive”.
With `CCOC(=O)/C=C/c1ccc2c(c1)S(=O)(=O)N(Cc1ccc(OC)cc1)[C@H]2CC(=O)OCC` the outcome was “inactive”.
For `O=C(COC(=O)C1=COCCO1)Nc1ccc2c(c1)OCO2`, the outcome was “inactive”.
In the case of `CCOC(=O)c1c(C)[nH]c(N=Nc2ccccc2Cl)c1C`, the outcome is reported as “inactive”.
With `COCCCNCCOCCOc1ccc(C)cc1Br` the outcome was “inactive”.
In the case of `COc1cccc(NC(=S)Nc2cc(C)cc(C)n2)c1`, the outcome is reported as “inactive”.
For `O=C(O)c1cc(-c2ccco2)nc2ccc(Br)cc12`, the outcome was “inactive”.
With `CN(C)S(=O)(=O)n1cc(/C=C(\NC(=O)c2ccccc2)C(=O)NCCN2CCOCC2)c2ccccc21` the outcome was “inactive”.
With `CCOC(=O)c1ccc(N2CN(CCc3ccccc3)CNC2=S)cc1` the outcome was “inactive”.
In the case of `CC(C)(C)c1nnc2sc(SCC(=O)c3cccs3)nn2c1=O`, the outcome is reported as “inactive”.
In the case of `CCCn1nc(NC(=O)c2ccco2)c2cc3cc(C)ccc3nc21`, the outcome is reported as “inactive”.
For `CNC(=O)COC(=O)c1ccccc1NC(=O)c1ccco1`, the outcome was “inactive”.
